In PubChem BioAssay (EPA / NIEHS):
Results filed as inconclusive are left out. Activity calls are given as the source filed them. How the source made its calls, unless noted: active means hit-call score of the fitted dose curve at least 0.9, where 1 is the maximum; inconclusive means response in the unintended direction; inactive means score below 0.9.

Key:
[1] = biological target: zebrafish Estrogen Receptor (ESR1), esr1 (gene 259252) (UniProt P57717); test: ATG_zfER1_XSP1: Attagene TRANS-FACTORIAL Multi-Species (XSP1) HepG2 Assay for zebrafish Estrogen Receptor (ESR1) (AID 2283772)
Outline: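 Reporter mRNA induction, gauged via RT-PCR/capillary electrophoresis fluorescence relative to DMSO controls, in HepG2 cells transiently carrying GAL4-UAS reporter units; 24 h dosing.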

[2] = tested on: frog Estrogen Receptor (ESR1), gene 398734; test: ATG_frER1_XSP1: Attagene TRANS-FACTORIAL Multi-Species (XSP1) HepG2 Assay for frog Estrogen Receptor (ESR1) (AID 2283777)
Outline: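 Human hepatoma HepG2 cells carried transiently transfected multiplexed Gal4-driven reporters and were exposed to test chemicals for 24 hours. Transcripts were quantified by fluorescent RT-PCR with capillary electrophoresis, referenced to DMSO.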

[3] = biological target: Peroxisome proliferator-activated receptor gamma (Homo sapiens) (UniProt P37231); test: ATG_hPPARg_XSP1: Attagene TRANS-FACTORIAL Multi-Species (XSP1) HepG2 Assay for human Peroxisome Proliferator-activated Receptor gamma (PPARg) (AID 2283800)
Outline: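 HepG2 cells transiently transfected with GAL4-UAS reporter units carrying chimeric NR-Gal4 proteins; 3 nM 6-alpha-fluorotestosterone present. After 24 h dosing, reporter mRNA quantified by RT-PCR and capillary electrophoresis; gain of signal relative to DMSO.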

[4] = biological target: mouse Peroxisome Proliferator-activated Receptor gamma (PPARg), Pparg (gene 19016) (UniProt P37238); test: ATG_mPPARg_XSP1: Attagene TRANS-FACTORIAL Multi-Species (XSP1) HepG2 Assay for mouse Peroxisome Proliferator-activated Receptor gamma (PPARg) (AID 2283802)
Outline: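 HepG2 cells transiently transfected with GAL4-UAS reporter units driven by mouse PPARg–GAL4 chimera; 3 nM 6-alpha-fluorotestosterone present. After 24 h dosing, reporter mRNA quantified by RT-PCR, fluorescent labelling and capillary electrophoresis; gain of signal versus DMSO.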

[5] = biological target: frog Thyroid hormone Receptor alpha (TRa), thra-a (gene 397942) (UniProt P15204); test: ATG_frTRa_XSP1: Attagene TRANS-FACTORIAL Multi-Species (XSP1) HepG2 Assay for frog Thyroid hormone Receptor alpha (TRa) (AID 2283804)
Outline: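 HepG2 cells transiently transfected with frog TRa-GAL4 chimeric reporter units, dosed 24 hr with 3 nM 6-alpha-fluorotestosterone present; reporter mRNA quantified by RT-PCR, fluorescent labelling and capillary electrophoresis, gain of signal versus DMSO.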

[6] = biological target: human Thyroid hormone Receptor alpha (TRa), THRA (gene 7067) (UniProt P10827); test: ATG_hTRa_XSP1: Attagene TRANS-FACTORIAL Multi-Species (XSP1) HepG2 Assay for human Thyroid hormone Receptor alpha (TRa) (AID 2283805)
Outline: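 HepG2 cells transiently transfected with GAL4-UAS reporter units expressing chimeric NR-Gal4 proteins, dosed 24 hours with 3 nM 6-alpha-fluorotestosterone present. Reporter mRNA measured by RT-PCR and capillary electrophoresis; gain of signal fitted versus DMSO.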

[7] = biological target: zebrafish Estrogen Receptor (ER1), esr1 (gene 259252) (UniProt P57717); test: ATG_zfER1_XSP2: Attagene TRANS-FACTORIAL Multi-Species (XSP2) HepG2 Assay for zebrafish Estrogen Receptor (ER1) (AID 2283816)
Outline: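 HepG2 cells transiently transfected with a GAL4-UAS reporter and a chimeric zebrafish ER1-Gal4 construct, dosed 24 h. Reporter mRNA quantified by RT-PCR, labelling, HpaI digestion and capillary electrophoresis, relative to DMSO.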

[8] = tested on: zebrafish Estrogen Receptor (ER2a), gene 317734; test: ATG_zfER2a_XSP2: Attagene TRANS-FACTORIAL Multi-Species (XSP2) HepG2 Assay for zebrafish Estrogen Receptor (ER2a) (AID 2283818);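 further: hits raise reporter mRNA so AC50 reflects activation of zebrafish ER2a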
Outline: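 HepG2 cells transiently transfected with GAL4-UAS reporter units and chimeric zebrafish ER2a-Gal4, exposed 24 h; medium contains 3 nM 6-alpha-fluorotestosterone and 1.5 nM norgestrel. Reporter mRNA quantified by RT-PCR, HpaI digestion, capillary electrophoresis; gain versus DMSO.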

[9] = tested on: frog Estrogen Receptor (ER), gene 398734; test: ATG_frER1_XSP2: Attagene TRANS-FACTORIAL Multi-Species (XSP2) HepG2 Assay for frog Estrogen Receptor (ER) (AID 2283821);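 further: hits raise reporter mRNA above DMSO baseline so potency means agonist or activator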
Outline: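 Steps: transfect HepG2 with multiple reporter transcription units; treat with chemical for 24 h; isolate RNA, reverse-transcribe, PCR-amplify, label with 6-FAM, digest with HpaI; resolve fragments by capillary electrophoresis. Signal is scored against DMSO.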

[10] = biological target: zebrafish Thyroid Hormone Receptor beta (TRb), thrb (gene 30607) (UniProt Q9PVE4); test: ATG_zfTRb_XSP2: Attagene TRANS-FACTORIAL Multi-Species (XSP1) HepG2 Assay for zebrafish Thyroid Hormone Receptor beta (TRb) (AID 2283836)
Outline: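 Human liver HepG2, transient MRTU transfection (NR-Gal4 chimeras, GAL4-UAS reporters); 24 h compound exposure; total RNA → oligo(dT) RT → PCR → 6-FAM label → HpaI cut → CE fluorescence. DMSO = negative control/baseline.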

[11] = CEETOX_H295R_11DCORT_noMTC: CeeTox H295R High-throughput Steroidogenesis Assay for 11-Deoxycortisol (11DCORT), maximum tolerated concentration (MTC) filtered results only (AID 2283911; active means hit-call score of the fitted dose curve at least 0.9, where 1 is the maximum; inactive means score below 0.9); details: actives raise or lower the signal
Outline: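 Forskolin-primed (10 uM, 48 h) H295R adrenal cells are dosed for 48 h at 0.1% DMSO; medium 11-deoxycortisol is quantified by LC-MS/MS against a 7-point standard curve, with activity fitted in both directions versus DMSO.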

[12] = CEETOX_H295R_OHPREG_noMTC: CeeTox H295R High-throughput Steroidogenesis Assay for OH-Pregnenolone (OHPREG), maximum tolerated concentration (MTC) filtered results only (AID 2283912; active means hit-call score of the fitted dose curve at least 0.9, where 1 is the maximum; inactive means score below 0.9); details: actives raise or lower the signal
Outline: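 Steroidogenesis in H295R cells (OECD 456, modified): after 48 h forskolin priming and 48 h chemical treatment, secreted 17alpha-hydroxypregnenolone is measured by HPLC-MS/MS. Activity is fitted in both directions against DMSO; concentrations are not filtered by MTT-based MTC.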

[13] = CEETOX_H295R_OHPROG_noMTC: CeeTox H295R High-throughput Steroidogenesis Assay for OH-Progesterone (OHPROG), maximum tolerated concentration (MTC) filtered results only (AID 2283914; active means hit-call score of the fitted dose curve at least 0.9, where 1 is the maximum; inactive means score below 0.9); details: actives raise or lower the signal
Outline: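 Forskolin 10 uM, 48 h prestim → test cmpd in DMSO (0.1% final), 48 h → medium MTBE extraction → LC-MS/MS quant of 17alpha-OH-progesterone. Bidirectional fit vs DMSO; no MTT-based MTC filtering.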

[14] = CEETOX_H295R_ANDR_noMTC: CeeTox H295R High-throughput Steroidogenesis Assay for Androstenedione (ANDR), maximum tolerated concentration (MTC) filtered results only (AID 2283915; active means hit-call score of the fitted dose curve at least 0.9, where 1 is the maximum; inactive means score below 0.9); details: actives raise or lower the signal
Outline: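 H295R cells, passage 10 or below, prestimulated 48 h with 10 uM forskolin, then exposed 48 h to chemical in 0.1% DMSO. Medium androstenedione extracted with MTBE, quantified by HPLC-MS/MS; concentrations not MTC-filtered; bidirectional fit versus DMSO.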

[15] = CEETOX_H295R_CORTISOL_noMTC: CeeTox H295R High-throughput Steroidogenesis Assay for Cortisol, maximum tolerated concentration (MTC) filtered results only (AID 2283916; active means hit-call score of the fitted dose curve at least 0.9, where 1 is the maximum; inactive means score below 0.9); details: actives raise or lower the signal
Outline: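 Cortisol secretion measured by LC-MS/MS after 48 h chemical treatment (final 0.1% DMSO) of forskolin-primed (10 uM, 48 h) H295R cells; gain or loss fitted relative to DMSO, without maximum-tolerated-concentration filtering.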

[16] = CEETOX_H295R_CORTIC_noMTC: CeeTox H295R High-throughput Steroidogenesis Assay for Corticosterone (CORTIC), maximum tolerated concentration (MTC) filtered results only (AID 2283917; active means hit-call score of the fitted dose curve at least 0.9, where 1 is the maximum; inactive means score below 0.9); details: actives raise or lower the signal
Outline: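 Following OECD 456 with minor changes, H295R cultures received 10 uM forskolin for 48 h, then test chemical at 0.1% DMSO for 48 h. Media steroids were extracted and measured by LC-MS/MS.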

[17] = CEETOX_H295R_DOC_noMTC: CeeTox H295R High-throughput Steroidogenesis Assay for DOC, maximum tolerated concentration (MTC) filtered results only (AID 2283918; active means hit-call score of the fitted dose curve at least 0.9, where 1 is the maximum; inactive means score below 0.9); details: actives raise or lower the signal
Outline: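 11-Deoxycorticosterone secreted by human adrenal H295R cells quantified by HPLC-MS/MS after 48 h chemical exposure (0.1% DMSO), following 48 h 10 uM forskolin prestimulation. Concentrations not filtered by MTT-derived MTC; bidirectional fitting.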

[18] = CEETOX_H295R_PROG_noMTC: CeeTox H295R High-throughput Steroidogenesis Assay for Progesterone (PROG), maximum tolerated concentration (MTC) filtered results only (AID 2283920; active means hit-call score of the fitted dose curve at least 0.9, where 1 is the maximum; inactive means score below 0.9); details: actives raise or lower the signal
Outline: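 H295R cells; forskolin 10 uM x 48 h prestim; test cpd 48 h, 0.1% DMSO final; media progesterone via LC-MS/MS; bidirectional fit vs DMSO; no MTT-based MTC filter applied.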

[19] = CEETOX_H295R_TESTO_noMTC: CeeTox H295R High-throughput Steroidogenesis Assay for Testosterone (TESTO), maximum tolerated concentration (MTC) filtered results only (AID 2283924; active means hit-call score of the fitted dose curve at least 0.9, where 1 is the maximum; inactive means score below 0.9); details: actives raise or lower the signal
Outline: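 H295R cells prestimulated 48 h with 10 uM forskolin, then exposed 48 h to chemicals in 0.1% DMSO final. Testosterone in medium quantified by MTBE extraction and HPLC-MS/MS; bidirectional fit versus DMSO, concentrations […] filtered by MTT-based maximum tolerated concentration.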

[20] = CCTE_Mundy_HCI_Cortical_Synap_Neur_Matur_NeuriteSpotCountPerNeuriteLength: CCTE's Synaptogenesis and Neurite Maturation Assay in rat cortical cells for Neurite Spot Count per Neurite Length, Mundy Lab (AID 2284210; active means hit-call score of the fitted dose curve at least 0.9, where 1 is the maximum; inactive means score below 0.9)
Outline: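 Primary rat cortical neurons, compound exposure DIV 7–12, 288.33 h endpoint. Hoechst, anti-MAP2 and anti-synaptophysin labelling; neurite-associated puncta per neurite length scored by automated imaging relative to DMSO controls.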

Measured: AC50

Chain of human Thyroid hormone Receptor alpha (TRa), THRA (gene 7067) (P10827 whole entry, looked up, the tested form may be a part): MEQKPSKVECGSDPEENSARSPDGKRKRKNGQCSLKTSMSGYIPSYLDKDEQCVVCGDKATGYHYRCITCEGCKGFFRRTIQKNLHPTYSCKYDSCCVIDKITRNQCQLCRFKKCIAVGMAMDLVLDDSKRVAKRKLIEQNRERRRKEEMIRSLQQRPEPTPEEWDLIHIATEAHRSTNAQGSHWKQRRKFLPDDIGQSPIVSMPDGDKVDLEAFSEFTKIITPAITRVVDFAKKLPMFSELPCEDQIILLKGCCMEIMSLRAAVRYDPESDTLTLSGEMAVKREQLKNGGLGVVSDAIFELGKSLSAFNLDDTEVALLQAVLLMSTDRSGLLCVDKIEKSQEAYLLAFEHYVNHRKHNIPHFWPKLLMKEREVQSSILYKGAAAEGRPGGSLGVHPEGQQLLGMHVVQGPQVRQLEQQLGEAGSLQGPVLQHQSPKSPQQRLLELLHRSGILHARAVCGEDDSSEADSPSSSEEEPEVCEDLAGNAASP
Chain of zebrafish Thyroid Hormone Receptor beta (TRb), thrb (gene 30607) (Q9PVE4 whole entry, looked up, the tested form may be a part): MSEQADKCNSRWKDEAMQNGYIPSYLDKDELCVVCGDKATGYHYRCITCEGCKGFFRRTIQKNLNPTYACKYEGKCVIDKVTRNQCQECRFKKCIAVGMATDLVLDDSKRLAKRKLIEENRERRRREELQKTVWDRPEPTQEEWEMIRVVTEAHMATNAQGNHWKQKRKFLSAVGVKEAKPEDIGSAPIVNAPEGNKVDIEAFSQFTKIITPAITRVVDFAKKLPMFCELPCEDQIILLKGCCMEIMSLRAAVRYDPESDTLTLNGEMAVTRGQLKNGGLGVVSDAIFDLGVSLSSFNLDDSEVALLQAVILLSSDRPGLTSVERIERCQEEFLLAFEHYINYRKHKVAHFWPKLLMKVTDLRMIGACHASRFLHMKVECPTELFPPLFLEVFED
Chain of mouse Peroxisome Proliferator-activated Receptor gamma (PPARg), Pparg (gene 19016) (P37238 whole entry, looked up, the tested form may be a part): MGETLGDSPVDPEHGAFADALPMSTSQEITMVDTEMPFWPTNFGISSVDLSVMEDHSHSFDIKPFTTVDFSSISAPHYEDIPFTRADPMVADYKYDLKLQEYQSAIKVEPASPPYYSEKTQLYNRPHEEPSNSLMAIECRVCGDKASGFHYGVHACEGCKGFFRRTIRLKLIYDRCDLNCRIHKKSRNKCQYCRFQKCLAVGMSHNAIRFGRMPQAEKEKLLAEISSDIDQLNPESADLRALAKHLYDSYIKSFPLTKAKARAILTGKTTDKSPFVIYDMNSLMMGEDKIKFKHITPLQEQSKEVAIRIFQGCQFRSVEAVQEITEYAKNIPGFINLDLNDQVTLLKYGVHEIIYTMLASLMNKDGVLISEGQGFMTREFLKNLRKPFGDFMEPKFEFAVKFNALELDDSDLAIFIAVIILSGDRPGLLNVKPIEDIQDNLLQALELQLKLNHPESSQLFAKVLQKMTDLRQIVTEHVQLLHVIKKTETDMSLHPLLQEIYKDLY
Chain of zebrafish Estrogen Receptor (ER1), esr1 (gene 259252) (P57717 whole entry, looked up, the tested form may be a part): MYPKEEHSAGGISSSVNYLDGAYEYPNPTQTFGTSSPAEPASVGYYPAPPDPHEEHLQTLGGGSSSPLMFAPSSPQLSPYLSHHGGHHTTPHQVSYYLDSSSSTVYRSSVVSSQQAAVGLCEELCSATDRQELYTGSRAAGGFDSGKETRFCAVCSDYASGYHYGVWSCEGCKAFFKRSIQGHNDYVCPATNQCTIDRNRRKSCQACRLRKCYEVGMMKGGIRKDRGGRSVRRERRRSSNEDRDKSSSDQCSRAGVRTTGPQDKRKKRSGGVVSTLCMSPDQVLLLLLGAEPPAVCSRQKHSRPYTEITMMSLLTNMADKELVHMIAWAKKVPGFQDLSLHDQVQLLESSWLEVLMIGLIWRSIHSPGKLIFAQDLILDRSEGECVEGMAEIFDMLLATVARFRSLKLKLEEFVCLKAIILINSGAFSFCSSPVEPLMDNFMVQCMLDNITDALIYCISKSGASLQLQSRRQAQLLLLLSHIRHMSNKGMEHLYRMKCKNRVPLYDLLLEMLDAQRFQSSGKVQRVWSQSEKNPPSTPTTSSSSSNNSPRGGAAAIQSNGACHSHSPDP
Chain of zebrafish Estrogen Receptor (ESR1), esr1 (gene 259252) (P57717 whole entry, looked up, the tested form may be a part): as above
Chain of Peroxisome proliferator-activated receptor gamma (Homo sapiens) (P37231 whole entry, looked up, the tested form may be a part): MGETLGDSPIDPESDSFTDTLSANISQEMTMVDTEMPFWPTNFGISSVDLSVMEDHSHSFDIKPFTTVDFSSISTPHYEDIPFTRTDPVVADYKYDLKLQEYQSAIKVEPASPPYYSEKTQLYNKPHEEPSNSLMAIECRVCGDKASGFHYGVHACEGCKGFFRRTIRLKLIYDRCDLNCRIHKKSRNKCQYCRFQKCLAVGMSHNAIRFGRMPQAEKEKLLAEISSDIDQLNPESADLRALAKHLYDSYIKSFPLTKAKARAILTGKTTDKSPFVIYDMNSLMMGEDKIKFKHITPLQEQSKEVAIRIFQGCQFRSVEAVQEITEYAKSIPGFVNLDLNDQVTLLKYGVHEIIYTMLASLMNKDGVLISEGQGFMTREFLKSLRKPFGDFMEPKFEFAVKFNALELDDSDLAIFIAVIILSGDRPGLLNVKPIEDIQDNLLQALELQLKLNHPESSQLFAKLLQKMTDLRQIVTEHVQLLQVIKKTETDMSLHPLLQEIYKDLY
Chain of frog Thyroid hormone Receptor alpha (TRa), thra-a (gene 397942) (P15204 whole entry, looked up, the tested form may be a part): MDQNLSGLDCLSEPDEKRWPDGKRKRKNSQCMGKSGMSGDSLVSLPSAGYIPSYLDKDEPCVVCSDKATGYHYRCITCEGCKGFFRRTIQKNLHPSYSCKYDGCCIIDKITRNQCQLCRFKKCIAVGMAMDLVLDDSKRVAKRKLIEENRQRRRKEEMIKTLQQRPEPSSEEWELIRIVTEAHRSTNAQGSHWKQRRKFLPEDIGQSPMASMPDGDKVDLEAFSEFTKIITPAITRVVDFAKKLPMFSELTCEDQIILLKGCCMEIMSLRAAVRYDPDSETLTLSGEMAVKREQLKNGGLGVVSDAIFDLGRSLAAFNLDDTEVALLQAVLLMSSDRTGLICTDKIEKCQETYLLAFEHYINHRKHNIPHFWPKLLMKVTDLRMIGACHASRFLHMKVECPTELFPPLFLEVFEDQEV

CC(C)(c1cc(Cl)c(O)c(Cl)c1)c1cc(Cl)c(O)c(Cl)c1
inactive: [1] | [2] | [5] | [6] | [7] | [10]
active: [3] 2.73 µM | [4] 2.92 µM | [8] 1.62 µM | [9] 2.8 µM

C[C@]12CC[C@H](O)C[C@H]1CC[C@@H]1[C@@H]2C[C@@H](O)[C@]2(C)[C@@H](C3=CC(=O)OC3)CC[C@]12O
active: [11] 5.79 µM | [12] 1.28 µM | [13] 5.47 µM | [14] 5.44 µM | [15] 4.34 µM | [16] 3.91 µM | [17] 10.8 µM | [18] 10.7 µM | [19] 4.25 µM

CNC(=N[N+](=O)[O-])NCC1CCOC1 (stereo not given)
inactive: [20]
